Here are results for six compounds from PubChem BioAssay (NCI).

The panel holds about 83,000 compounds, 20% with a hit somewhere; the sample as a whole holds those more often.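 Method: cells in 96-well plates; compound added at one concentration; 48 h incubation; percent growth measured; values under 10 scored active.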 Values without a mark were called inactive. Active and inactive are the calls of the source.

Some test systems named below: HCT-15 colon; HT29 colon; SNB-75 CNS; SNB-19 CNS; U251 CNS; PC-3 prostate; SK-MEL-5 melanoma; UACC-62 melanoma; LOX IMVI melanoma; SK-MEL-28 melanoma; SK-MEL-2 melanoma; EKVX NSCLC; SN12C renal; UO-31 renal; TK-10 renal; ACHN renal; A498 renal; MOLT-4 leukemia; SR leukemia; CCRF-CEM leukemia.
Common to all, as to test: NCI-60 one-dose screen, 48 h (100 = growth as untreated, 0 = no growth, -100 = all killed)
Common to all, as to conditions: 10 µM unless noted

`CCC[S@@](=O)c1ccc2nc(NC(=O)OC)[nH]c2c1`: the growth in the assay on HCT-15 colon is 68.3%; in the assay with HT29 colon, 62.5%; with SNB-75 CNS it was 82.6%; in the assay with SNB-19 CNS, 87.6%; with U251 CNS, 82.2%; in the assay on PC-3 prostate it was 78.4%. In addition, the growth with SK-MEL-5 melanoma is 83.3%; in the assay with UACC-62 melanoma, 72.7%; in the assay on LOX IMVI melanoma it was 90.2%; with SK-MEL-28 melanoma, 89.3%; in the assay on SK-MEL-2 melanoma, 95.1%; with EKVX NSCLC it was 90.2%. Also, the growth with SN12C renal was 96.4%; with UO-31 renal it was 90.9%; with TK-10 renal, 91.9%; in the assay with ACHN renal, 102%; with A498 renal, 87.6%; in the assay with MOLT-4 leukemia, 74.5%. Also, in the assay on SR leukemia, the growth was 41.6%.
Turning to `C=C1C(=O)O[C@H]2[C@H]1CC/C(COC(=O)CCCCCCCCC(=O)OC/C1=C/CC[C@@]3(C)O[C@H]3[C@H]3OC(=O)C(=C)[C@@H]3CC1)=C\CC[C@@]1(C)O[C@@H]21`, the growth with HCT-15 colon is -31.6% (active); with HT29 colon, -27.5% (active); in the assay with SNB-75 CNS, 58.4%; in the assay with SNB-19 CNS it was 43.8%; in the assay with U251 CNS it was 12.1%; in the assay with PC-3 prostate, -6.62% (active). Further, the growth in the assay on SK-MEL-5 melanoma is -32.6% (active); with UACC-62 melanoma it was -18.8% (active); in the assay with LOX IMVI melanoma it was -84.7% (active); in the assay with SK-MEL-28 melanoma it was -12.8% (active); in the assay with SK-MEL-2 melanoma it was 22%; with EKVX NSCLC, 8.84% (active). For the same compound, the growth was -1.39% (active) in the assay on SN12C renal; -75.2% (active) in the assay with UO-31 renal; 0.838% (active) with TK-10 renal; -23.2% (active) in the assay with ACHN renal; 2.5% (active) in the assay with CCRF-CEM leukemia; 3.83% (active) in the assay on MOLT-4 leukemia. In the assay on SR leukemia, the growth is -2.09% (active).
As to `COc1ccc(Nc2cc(NC(=O)CNc3cc(OC)c(Cl)c(OC)c3Cl)ncn2)cc1`, the growth with HCT-15 colon was 73.5%; with HT29 colon, 80.9%; in the assay with SNB-75 CNS, 81.3%; in the assay with SNB-19 CNS it was 96.8%; in the assay with U251 CNS, 88.5%; in the assay with PC-3 prostate, 57.9%. Further, the growth in the assay with SK-MEL-5 melanoma was 85.1%; with UACC-62 melanoma, 62.8%; in the assay on LOX IMVI melanoma it was 57.2%; in the assay with SK-MEL-28 melanoma, 84.7%; with SK-MEL-2 melanoma it was 84.8%; with EKVX NSCLC, 72.2%. Moreover, the growth was 89.2% in the assay with SN12C renal; 59.6% in the assay with UO-31 renal; 93.1% with TK-10 renal; 78.8% in the assay with ACHN renal; 89.3% in the assay with CCRF-CEM leukemia; 52.2% in the assay on MOLT-4 leukemia. The growth with SR leukemia is 78.1%.
Turning to `c1cc(CNC23CC4CC(CC(C4)C2)C3)cc(C[N+](Cc2cccc(CNC34CC5CC(CC(C5)C3)C4)c2)(Cc2cccc(CNC34CC5CC(CC(C5)C3)C4)c2)Cc2cccc(CNC34CC5CC(CC(C5)C3)C4)c2)c1` (centres undefined), the growth in the assay with HCT-15 colon is 3.19% [42 µM] (active); with HT29 colon, -5.66% [42 µM] (active); in the assay with SNB-75 CNS it was 36.9% [42 µM]; with SNB-19 CNS, 31.2% [42 µM]; in the assay with U251 CNS it was 11.6% [42 µM]; in the assay with PC-3 prostate, 43% [42 µM]. Also, the growth with SK-MEL-5 melanoma was 23.1% [42 µM]; with UACC-62 melanoma it was 30.3% [42 µM]; in the assay with LOX IMVI melanoma, -4.47% [42 µM] (active); with SK-MEL-28 melanoma, 51.5% [42 µM]; in the assay on SK-MEL-2 melanoma it was 31.8% [42 µM]; in the assay with EKVX NSCLC, 30.7% [42 µM]. The growth in the assay on SN12C renal was 7.96% [42 µM] (active); with UO-31 renal, -8.13% [42 µM] (active); in the assay with TK-10 renal, 27.1% [42 µM]; in the assay on ACHN renal it was -9.81% [42 µM] (active); in the assay on A498 renal it was 50.1% [42 µM]; in the assay with MOLT-4 leukemia, -21.9% [42 µM] (active). Besides, in the assay with SR leukemia, the growth was 9.46% [42 µM] (active).
As for `C=CCn1c(SCC(=O)Nc2ccc(C(=O)/C=C/c3ccc(Cl)cc3)cc2)nnc1-c1cc(OC)c(OC)c(OC)c1`, the growth is 89.7% in the assay with HCT-15 colon; 97.4% in the assay on HT29 colon; 86.2% with SNB-75 CNS; 85.3% in the assay on SNB-19 CNS; 90.7% in the assay on U251 CNS; 75.2% with PC-3 prostate. Further, the growth in the assay on SK-MEL-5 melanoma is 63.5%; with UACC-62 melanoma, 70.4%; in the assay with LOX IMVI melanoma, 91.8%; in the assay on SK-MEL-28 melanoma, 106%; with SK-MEL-2 melanoma, 103%; in the assay with EKVX NSCLC, 92.3%. In addition, the growth was 79.7% in the assay with SN12C renal; 66.5% in the assay with UO-31 renal; 102% with TK-10 renal; 106% in the assay with ACHN renal; 84.6% in the assay on CCRF-CEM leukemia; 70.8% with MOLT-4 leukemia. Besides, in the assay with SR leukemia, the growth was 72.9%.
Consider `CCOC(=O)c1ccc(Nc2ncnc3ccc(NC(=O)c4ccccc4)cc23)cc1`, for which the growth in the assay on HCT-15 colon was 78.3%; with HT29 colon it was 79.6%; in the assay with SNB-75 CNS, 77.9%; in the assay on SNB-19 CNS it was 99.9%; with U251 CNS it was 94.1%; with PC-3 prostate it was 83.1%. Moreover, the growth in the assay on SK-MEL-5 melanoma was 84.6%; in the assay on UACC-62 melanoma, 88.9%; in the assay with LOX IMVI melanoma, 87.8%; with SK-MEL-28 melanoma, 89.6%; with SK-MEL-2 melanoma, 86.6%; with EKVX NSCLC it was 80.3%. The growth in the assay with SN12C renal is 102%; in the assay on UO-31 renal it was 72.6%; with TK-10 renal, 65.4%; in the assay with ACHN renal, 93.5%; with A498 renal, 106%; in the assay with MOLT-4 leukemia, 63.8%. Moreover, in the assay with SR leukemia, the growth is 73.8%.
